Reference: PubChem BioAssay AID720613 (Broad Institute, 2013)
Records with an inconclusive call do not appear. The source made the active and inactive calls.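 The calls were made as follows: active = falling viability signal at all three exposure times, each curve midpoint within twice the top tested dose; inconclusive = exposure times disagree or curves are weak or poorly fitted; inactive = all exposure times inactive, including rising signal.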

Experiment: cytotoxicity in SNB-75 CNS cells – cell-based, Alamar Blue fluorescence, 8-48 h, dry powder, mechanism study for HRAS target identification, late-stage follow-up (AID 720613)
Details: SNB-75 viability, 24 h; series mostly up to 35 µM

SMILES	outcome
Cc1onc(C(=O)N2CCN(C(c3ccncc3)c3ccncc3)CC2)c1[N+](=O)[O-]	inactive
CCC(=O)N(c1ccc(OC)c(Cl)c1)C(C(=O)NCCc1ccccc1)c1cccs1 (configuration not stated)	inactive
